The record followed here is PubChem BioAssay (Tox21).

The structures appear in SMILES notation. A number with no mark means an inactive call. Results filed as inconclusive are left out. Activity calls are given as the source filed them. Unless noted, calls come from the whole dose curve.

Assay [1] is described as follows: Nuclear factor erythroid 2-related factor 2/antioxidant responsive element (Nrf2/ARE) small molecule agonists: qHTS cell viability counter screen in human keratinocytes (AID 1919968; active = well fitted curve in the direction sought with a large enough effect in the repeat runs; an effect the other way counts as inactive or inconclusive; note: nearly all actives have a fitted effect of over 55% in size). The method, boiled down: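 Seed 1,500 KeratinoSens cells per well, then incubate 5 h at 37 C/5% CO2. Add compounds in DMSO and incubate 23 h. Add CellTiter-Fluor, wait 1 h and read fluorescence.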
Background: In qHTS, concentration-response curves come from the screen itself.

The nature of assay [2]: Nuclear factor erythroid 2-related factor 2/antioxidant responsive element (Nrf2/ARE) small molecule agonists: luciferase reporter gene qHTS assay in human keratinocytes (AID 1919969). Note: nearly all actives have a fitted effect of over 35% in size. In general terms: A reporter such as luciferase makes a cellular process visible.
Assay [3] deals with Gonadotropin-releasing hormone receptor (Homo sapiens) (UniProt P30968). Nature of the assay: Human gonadotropin-releasing hormone receptor (GnRHR) small molecule agonists, calcium flux assay in GnRHR-HEK293 cells (AID 1920063). Note: nearly all actives have a fitted effect of over 35% in size. Note: potency is the fitted concentration of half-maximal effect. The method, boiled down:
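Cells: HEK293 stably expressing human GnRHR. Steps: overnight (18 h) culture, 1 h calcium dye loading at 37 C, compound addition, kinetic fluorescence read at 480/540 nm. Each compound tested at 15 concentrations in triplicate.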
A general note: A change in cytosolic calcium serves as a functional read-out for many receptors and channels.

The target of assay [4] is KiSS-1 receptor (Homo sapiens) (UniProt Q969F8). The assay can be described thus: Human kisspeptin (KISS1R) small molecule agonists, calcium flux assay in KISS1R-HEK293 cells (AID 1920064; active = well fitted curve in the direction sought with a large enough effect in the repeat runs; an effect the other way counts as inactive or inconclusive). The method, boiled down:
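Cells plated and incubated 18 h; dye added, 1 h at 37 C; compounds in DMSO pinned in; signal read at 480/540 nm every second for 3 min. Each compound tested at 15 concentrations in triplicate.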

Assay [5] in a line: G protein-coupled receptor (GPCR) small molecule agonists, calcium flux assay: HEK293 wild type cell line counter screen (AID 1920065). Summed up:
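Counter-screen of the Tox21 10K library for non-specific calcium release: dye-loaded cells received compounds in DMSO and were monitored by kinetic fluorescence (480/540 nm, 3 min). Fifteen concentrations, run in triplicate.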

Assay [6] in a line: p53 small molecule agonists, cell-based qHTS assay with human liver microsomes: qHTS cell viability counter screen (AID 1963579). Note: nearly all actives have a fitted effect of over 45% in size. The method, boiled down:
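Metabolic activation used human liver microsomes and NADPH, both 0.5 mg/mL final, over 16 hours at 37 C on p53RE-bla cells (4,000/well). Cytotoxicity measured by CellTiter-Glo luminescence, 30 min at room temperature.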

A short description of assay [7]: p53 small molecule agonists, cell-based qHTS assay with rat liver microsomes: qHTS cell viability counter screen (AID 1963580). Note: nearly all actives have a fitted effect of over 45% in size. The method, boiled down: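 Intracellular ATP, by CellTiter-Glo luminescence, defines viability. HCT-116 p53RE-bla cells, 4,000 per well, were compound-treated in the presence of rat liver microsomes and NADPH for 16 h at 37 C.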
Assay [8] concerns the target 5-hydroxytryptamine receptor 2A (Homo sapiens) (UniProt P28223). Nature of the assay: 5-hydroxytryptamine receptor 2A (HTR2A) small molecule antagonists, cell-based qHTS assay (AID 1963586). Note: nearly all actives have a fitted effect of over 45% in size. Summed up:
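Antagonist-mode intracellular calcium assay: DOI (4 nM) added after 5 min compound pre-incubation at room temperature to dye-loaded HTR2A-CHO cells. Fluorescence followed for 3 min, sampled every second.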

Assay [9] shares this target. Nature of the assay: 5-hydroxytryptamine receptor 2A (HTR2A) small molecule agonists, cell-based qHTS assay (AID 1963587). Note: nearly all actives have a fitted effect of over 30% in size. Summed up: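 Kinetic calcium-flux fluorescence (2 min, 1 sec intervals) after compound addition in agonist mode. HTR2A-CHO cells were cultured 18 h, then dye-loaded 1 h at 37 C.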
The target in assay [10] is Muscarinic acetylcholine receptor M1 (Homo sapiens) (UniProt P11229). Nature of the assay: Cholinergic receptor muscarinic 1 (CHRM1) small molecule antagonists, cell-based qHTS assay (AID 1963588). Note: nearly all actives have a fitted effect of over 40% in size. Summed up:
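CHRM1-CHO calcium-flux assay, antagonist mode. Cells were seeded 18 h, dye-loaded 1 h at 37 C and given compound for 5 min at RT, then acetylcholine was added at 50nM. FDSS fluorescence was read 3 min; 15 concentrations, three runs.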

Assay [11] has the same target. Nature of the assay: Cholinergic receptor muscarinic 1 (CHRM1) small molecule agonists, cell-based qHTS assay (AID 1963589). Note: nearly all actives have a fitted effect of over 35% in size. Summed up:
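Agonist-mode qHTS in CHO cells stably carrying human muscarinic M1. Intracellular calcium is tracked by fluorescence every second after compound transfer; each compound runs at 15 concentrations in three independent runs.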

Assay [12] can be described thus: cAMP Responsive Elements (CRE) small molecule agonists, cell-based qHTS assay (AID 1963590). Summed up: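 Agonist mode qHTS in CRE-bla HEK 293T cells: compounds dosed from DMSO for 3 h at 37 C/5% CO2, followed by LiveBLAzer B/G FRET substrate for 2 h at room temperature.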
A short description of assay [13]: cAMP Responsive Elements (CRE) small molecule antagonists, cell-based qHTS assay (AID 1963591; active = well fitted inhibition curve with a large enough effect in the signal ratio in the repeat runs, not every such curve was filed as active; the % refers to the signal ratio). Summed up:
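Antagonist mode: test compounds are co-incubated with the adenylyl cyclase activator NKH477 (0.25 uM final) on CRE-bla HEK293T cells for 3 h at 37 °C, followed by LiveBLAzer substrate loading.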

The target of assay [14] is Beta-2 adrenergic receptor (Homo sapiens) (UniProt P07550). The assay can be described thus: Adrenergic beta2 receptor (ADRB2) small molecule antagonists, cell-based qHTS assay (AID 1963592). For activity change, negative = inhibition: series mostly up to about 92 µM. Note: nearly all actives have a fitted effect of over 50% in size. Note: potency is the fitted concentration of half-maximal effect. The method, boiled down:
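Cells (CHO, stable ADRB2 overexpression) incubated 18-20hr at 37C; compounds added from DMSO; agonist mix (1nM isoproterenol, 100uM IBMX, 25uM Ro-20-1724) added; 0.5hr RT; d2-cAMP and anti-cAMP-cryptate added; 1hr RT; 665/615 nm read.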

Assay [15] deals with D(2) dopamine receptor (Homo sapiens) (UniProt P14416). Nature of the assay: Dopamine D2 receptor (DRD2) small molecule agonists, cell-based qHTS assay (AID 1963594). Note: nearly all actives have a fitted effect of over 35% in size. The method, boiled down: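 cAMP accumulation in DRD2-HEK293 cells measured by HTRF after 1 h detection; compounds added 10 min before NKH477 (200nM […]) forskolin-analogue stimulation, 30 min at room temperature, with Ro20-1724 present at 0.1 mM final.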
Sequence of D(2) dopamine receptor (Homo sapiens) (P14416 whole entry, looked up): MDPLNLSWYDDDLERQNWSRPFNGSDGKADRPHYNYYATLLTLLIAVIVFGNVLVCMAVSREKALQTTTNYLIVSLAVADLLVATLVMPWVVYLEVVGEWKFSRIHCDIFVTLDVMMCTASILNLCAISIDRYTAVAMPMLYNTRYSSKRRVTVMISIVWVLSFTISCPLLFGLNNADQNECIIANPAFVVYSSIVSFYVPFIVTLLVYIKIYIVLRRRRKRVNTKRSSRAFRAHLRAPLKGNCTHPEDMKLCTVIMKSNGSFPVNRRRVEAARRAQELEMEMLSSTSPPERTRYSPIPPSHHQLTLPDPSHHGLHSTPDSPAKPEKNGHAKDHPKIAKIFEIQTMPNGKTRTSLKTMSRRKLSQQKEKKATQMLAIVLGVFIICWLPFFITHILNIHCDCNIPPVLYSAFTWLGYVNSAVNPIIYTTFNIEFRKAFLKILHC

Assay [16] has the same target. The assay can be described thus: Dopamine D2 receptor (DRD2) small molecule antagonists, cell-based qHTS assay (AID 1963595; active = well fitted inhibition curve with a large enough effect in the signal ratio in the repeat runs, with a control signal flat; the % refers to the signal ratio). The method, boiled down:
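DRD2-HEK293; 0.1 mM Ro20-1724; cpd 10 min RT; NKH477 200 nM + quinpirole 12 nM, 30 min RT; HTRF cAMP (cAMP-d2/anti-cAMP cryptate), 665/620 nm ratio after 1 h.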

A short description of assay [17]: p53 small molecule agonists, cell-based qHTS assay with rat liver microsomes (AID 1963578). The method, boiled down:
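Metabolic activation by rat liver microsomes and NADPH, each 0.5 mg/mL final, added right after compounds to p53RE-bla reporter cells (4,000/well, plated 5 h earlier). 16 h at 37 C, then LiveBLAzer substrate for 2 h at room temperature in the dark; fluorescence read-out.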

Assay [18] can be described thus: p53 small molecule agonists, cell-based qHTS assay: qHTS cell viability counter screen (AID 1963581). Note: nearly all actives have a fitted effect of over 45% in size. The method, boiled down: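 Cells: HCT-116 with p53 response element-driven beta-lactamase. Treatment: 16 h, 37 C, compounds in DMSO. Read: CellTiter-Glo luminescence after 30 min RT.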
The nature of assay [19]: p53 small molecule agonists, cell-based qHTS assay with human liver microsomes (AID 1963577).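 Note: p53 response element beta-lactamase reporter cells with liver microsomes plus NADPH.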 The method, boiled down:
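With metabolic activation: human liver microsomes (0.5 mg/mL final) plus NADPH (0.5 mg/mL final) added alongside compounds to p53RE-bla cells; 16 h 37 C exposure; beta-lactamase read by LiveBLAzer fluorescence.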

Assay [20] is described as follows: p53 small molecule agonists, cell-based qHTS assay (AID 1963582; active = well fitted activation curve with a large enough effect in the signal ratio in the repeat runs, not every such curve was filed as active; the % refers to the signal ratio). Summed up: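 Quantitative HTS in p53RE-bla cells: after a 5 h settling period, compounds delivered in DMSO were left on cells for 16 h at 37 C, and reporter induction was measured as fluorescence following 2 h substrate loading.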
% is set by controls: 0 for no effect and ±100 for the full control effect.

Sequence of 5-hydroxytryptamine receptor 2A (Homo sapiens) (P28223 whole entry, looked up): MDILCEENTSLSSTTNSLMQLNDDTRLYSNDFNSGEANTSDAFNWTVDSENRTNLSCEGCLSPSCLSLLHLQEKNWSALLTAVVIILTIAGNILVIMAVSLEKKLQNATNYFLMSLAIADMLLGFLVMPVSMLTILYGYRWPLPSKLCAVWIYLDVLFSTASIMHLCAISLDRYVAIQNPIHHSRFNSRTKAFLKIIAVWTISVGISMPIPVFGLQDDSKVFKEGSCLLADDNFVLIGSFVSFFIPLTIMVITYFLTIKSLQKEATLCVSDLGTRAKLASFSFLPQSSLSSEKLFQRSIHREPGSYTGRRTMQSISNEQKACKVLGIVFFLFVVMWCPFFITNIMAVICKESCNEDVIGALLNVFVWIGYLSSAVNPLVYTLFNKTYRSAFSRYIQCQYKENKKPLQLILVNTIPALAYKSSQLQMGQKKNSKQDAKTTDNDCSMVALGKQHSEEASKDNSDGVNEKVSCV
Sequence of KiSS-1 receptor (Homo sapiens) (Q969F8 whole entry, looked up): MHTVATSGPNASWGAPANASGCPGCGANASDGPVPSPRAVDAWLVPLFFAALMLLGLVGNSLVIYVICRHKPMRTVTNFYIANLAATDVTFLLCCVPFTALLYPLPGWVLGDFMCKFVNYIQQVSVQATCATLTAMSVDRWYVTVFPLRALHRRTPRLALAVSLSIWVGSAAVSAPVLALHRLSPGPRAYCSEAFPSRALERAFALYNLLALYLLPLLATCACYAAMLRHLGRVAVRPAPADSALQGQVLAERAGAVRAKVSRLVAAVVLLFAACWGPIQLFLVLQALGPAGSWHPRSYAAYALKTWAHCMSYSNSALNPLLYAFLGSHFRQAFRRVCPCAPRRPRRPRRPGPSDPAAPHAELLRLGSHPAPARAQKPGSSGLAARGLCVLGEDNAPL
Sequence of Beta-2 adrenergic receptor (Homo sapiens) (P07550 whole entry, looked up): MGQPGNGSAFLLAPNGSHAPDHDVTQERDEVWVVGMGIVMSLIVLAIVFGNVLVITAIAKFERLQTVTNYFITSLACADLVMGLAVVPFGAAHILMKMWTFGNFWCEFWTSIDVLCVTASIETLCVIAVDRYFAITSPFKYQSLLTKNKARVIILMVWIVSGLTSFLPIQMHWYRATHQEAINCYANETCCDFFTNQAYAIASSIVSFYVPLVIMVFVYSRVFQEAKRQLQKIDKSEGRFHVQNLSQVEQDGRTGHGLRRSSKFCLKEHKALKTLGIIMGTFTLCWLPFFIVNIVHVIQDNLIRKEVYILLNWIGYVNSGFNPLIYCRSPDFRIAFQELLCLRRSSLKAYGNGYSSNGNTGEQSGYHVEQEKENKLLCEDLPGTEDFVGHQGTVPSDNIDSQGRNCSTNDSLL
Sequence of Gonadotropin-releasing hormone receptor (Homo sapiens) (P30968 whole entry, looked up): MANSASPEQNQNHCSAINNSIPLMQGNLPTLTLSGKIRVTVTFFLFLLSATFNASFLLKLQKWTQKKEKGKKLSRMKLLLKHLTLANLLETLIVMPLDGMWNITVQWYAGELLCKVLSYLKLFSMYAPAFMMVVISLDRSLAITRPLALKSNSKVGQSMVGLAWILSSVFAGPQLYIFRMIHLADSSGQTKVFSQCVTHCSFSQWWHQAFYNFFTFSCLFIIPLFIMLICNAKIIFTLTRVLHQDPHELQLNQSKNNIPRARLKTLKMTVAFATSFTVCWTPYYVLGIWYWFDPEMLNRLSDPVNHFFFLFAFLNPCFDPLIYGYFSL
Sequence of Muscarinic acetylcholine receptor M1 (Homo sapiens) (P11229 whole entry, looked up): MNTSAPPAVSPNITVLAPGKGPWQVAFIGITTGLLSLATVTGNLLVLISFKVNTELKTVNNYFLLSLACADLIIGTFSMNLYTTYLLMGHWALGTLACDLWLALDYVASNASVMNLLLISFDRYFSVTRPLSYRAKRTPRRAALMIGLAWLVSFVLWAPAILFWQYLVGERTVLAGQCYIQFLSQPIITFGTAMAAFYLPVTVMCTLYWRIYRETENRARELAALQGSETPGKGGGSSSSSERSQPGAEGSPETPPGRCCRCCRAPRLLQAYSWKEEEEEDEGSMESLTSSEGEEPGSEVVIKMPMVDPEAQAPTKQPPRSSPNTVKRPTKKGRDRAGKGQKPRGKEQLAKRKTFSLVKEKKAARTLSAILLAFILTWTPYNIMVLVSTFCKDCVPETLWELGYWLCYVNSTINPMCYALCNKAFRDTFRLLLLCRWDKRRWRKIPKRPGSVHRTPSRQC

Take `O=CCCc1ccccc1`: the Potency result in [1], in assay [2], in assay [3], in assay [6], in [7] and in assay [8] was “inactive” in each case. Moreover, the Potency entry in assay [9], in assay [10], in [11], in assay [12], in assay [13] and in assay [14] was “inactive” throughout. In addition, the Potency result in [15] and in [16] was “inactive” each time. The outcome in assay [4] and in assay [5] was inactive.

As for `CC(=O)OCC[N+](C)(C)C`, the Potency result in [1], in assay [2], in assay [17], in assay [7], in assay [18] and in assay [8] was “inactive” throughout. In addition, the Potency result in [9], in assay [12], in assay [13], in assay [15] and in assay [16] was “inactive” in each case. Further, in [3], the Potency was 6.01 µM (active). In addition, the result in assay [4] and in assay [5] was inactive.

In the case of `CCOc1ccc(NC(=O)OC(C)C)cc1OCC`, the Potency result in assay [1], in assay [2], in [3], in assay [19], in [17] and in assay [6] was “inactive” throughout. Further, the Potency result in assay [7], in [18], in [20], in [8], in assay [9] and in assay [10] was “inactive” in each case. The Potency entry in [11], in assay [13], in assay [14] and in [15] was “inactive” in each case. Besides, in assay [4], the outcome was inactive.

On to `CN1C[C@@H]2C[C@H]1CN2c1cc2c(cc1F)c(=O)c(C(=O)O)cn2C1CC1`, for which the activity change, negative = cytotoxicity in assay [1] was -0.599% [at 19 µM]; in [7], 4.47% [at 13.5 µM]; in assay [18], 10.7% [at 13.5 µM]. Besides, in assay [2], the activity, positive = activation is -6.17% [at 19 µM]. Moreover, the activity change in assay [3] is -0.0937% [at 11.8 µM, stronger effect = higher value]. For the same compound, the activation in assay [4] is -1.39% [at 15.8 µM]; in assay [5] it was 0.573% [at 11.8 µM]; in assay [17] it was 1.2% [at 13.6 µM]; in [20], 6.22% [at 13.5 µM]; in assay [15], 2.8% [at 19 µM]. Further, the activity change, negative = inhibition in assay [13] is 13.7% [at 18.9 µM]; in assay [14] it was -1.81% [at 19 µM]; in assay [16], -0.654% [at 18.9 µM].

Consider `CCCCC/C=C/CC(=O)OC`, for which the Potency entry in [1], in [2], in [3], in assay [6], in assay [7] and in assay [18] was “inactive” each time. Further, the Potency result in assay [20], in assay [8], in [9], in assay [10], in assay [11] and in [12] was “inactive” each time. Also, the Potency result in assay [14], in [15] and in assay [16] was “inactive” each time. For the same compound, the outcome in [4] and in assay [5] was inactive.

For `O=S(=O)(O)CCO`, the Potency result in assay [1], in [2], in assay [3], in assay [19], in assay [17] and in assay [6] was “inactive” in each case. The Potency entry in assay [7], in [18], in assay [20], in assay [8], in assay [9] and in assay [11] was “inactive” in each case. Besides, the Potency entry in [12], in [13], in [14] and in assay [16] was “inactive” in each case. Besides, in assay [4], the result was inactive.

Take `Cc1cc2c(OCC(CNC(C)(C)C)OC(=O)c3ccccc3)cccc2[nH]1` (stereo not given): the Potency entry in [1], in assay [2], in assay [3], in assay [17], in assay [7] and in assay [18] was “inactive” in each case. For the same compound, the Potency entry in assay [12], in assay [13], in assay [15] and in assay [16] was “inactive” throughout. In addition, the result in assay [4] and in assay [5] was inactive. Also, in [14], the Potency was 0.168 µM (active).

Consider `CCCCCCCCCC=O`, for which the Potency entry in [1], in assay [2], in [3], in assay [7], in assay [20] and in assay [8] was “inactive” throughout. The Potency result in [9], in assay [10], in assay [14], in [15] and in assay [16] was “inactive” in each case. In addition, the result in assay [4] and in assay [5] was inactive.
